The text below walks through data of PubChem BioAssay (EPA / NIEHS).

Results filed as inconclusive are left out. Active and inactive are the calls of the source. The calls were made as follows: active = hit-call score of the fitted dose curve at least 0.9, where 1 is the maximum; inconclusive = response in the unintended direction; inactive = score below 0.9.

Read-out in this test: xenobiotic metabolism (CYP1A2), CYP1A2 (gene 1544)
Description: CLD_CYP1A2_24hr: CellzDirect (CLD) Gene Expression Assay for xenobiotic metabolism (CYP1A2) at 24 hours (AID 2283683). How it is done:
CLD_24hr is a cell-based, multiplexed-readout assay that uses hepatocyte, a human liver primary cell, with measurements taken at 24 hours after chemical dosing in a 96-well plate.CLD_CYP1A2_24hr is one of 16 assay component(s) measured or calculated from the CLD_24hr assay. It is designed to make measurements of mRNA induction, a form of inducible reporter, as detected with chemiluminescence signals by Quantitative Nuclease Protection Assay (qNPA) technology.Data from the assay component CLD_CYP1A2_24hr was analyzed at the endpoint, CLD_CYP1A2_24hr, in the positive analysis fitting direction relative to DMSO as the negative control and baseline of activity. Using a type of inducible reporter, gain-of-signal activity can be used to understand changes in the reporter gene as they relate to the gene CYP1A2. Furthermore, this assay endpoint can be referred to as a primary readout. To generalize the intended target to other relatable targets, this assay endpoint is annotated to the cyp intended target family, where subfamily is xenobiotic metabolism.
Human hepatocyte cultures were treated daily for two consecutive days with fresh dosing solutions containing appropriate concentrations of the 320 ToxCast chemicals (chemical identities were blinded to CellzDirect and other ToxCast collaborators), vehicle control (0.2% DMSO), and positive control inducers as summarized in Table 1. Due to the large number of treatment groups and chemicals examined, the ToxCast chemicals were divided into two groups (spanning two independent cultures of hepatocytes from separate donor preparations (Hu778: ToxCast plates 1 and 2; Hu776: ToxCast plates 3 and 4). Each preparation of human hepatocyte cultures was treated with respective vehicle control, medium only control, set of six positive controls/reference chemicals for the five hepatic receptor pathways, and a subset of eight of the ToxCast chemicals (indoxacarb, pyrithiobac-sodium, norflurazon, cyhalofop-butyl, methomyl, thiram, acetochlor, and propiconazole). These replicate data, coupled with internal replicates designed within the blinded ToxCast chemical library, provided additional data to evaluate interindividual differences between hepatocyte preparations and their potential impact on chemical profiles.Cell morphology and integrity were evaluated using phase-contrast microscopy as an indicator of hepatocyte cell health (Tyson & Green, 1987). Cultures for each treatment group (i.e., media, vehicle [0.2% DMSO], positive control inducers [multiple concentrations], and the ToxCast chemicals [multiple concentrations]) were observed and cell morphology was assessed relative to vehicle control cultures at each harvest time point (0, 6, 24, or 48 h). […] Images were evaluated at the conclusion of the study to assess changes in cell integrity and account for the effects of chemical exposure on uncharacteristic changes in concentration-dependent gene expression profiles. The results from these determinations of apparent cytotoxicity were annotated (yes/no) alongside the corresponding qNPA data for reference.At the conclusion of each treatment period, hepatocyte cultures (96-well) were washed with 1 volume of HBSS, lysed by addition of 25 ul ArrayPlate lysis buffer (HTG, Tucson, AZ), and 70 ul/well of Denaturation Oil, denatured by incubation at 95C for 10 min, and frozen at approximately -70C until analysis by nuclease protection assay (qNPA) (Roberts et al., 2007). For qNPA analysis, cell lysates were thawed at 50C for approximately 30 min, qNPA probes were added, and samples were incubated at 95C for 10 min to begin the detection process by denaturing the target RNA, dissociating the duplexes and secondary structure hybridization. At the conclusion of the hybridization period, S1 nuclease reagent was added to each sample to digest all nonprotected nucleotides at 50C for 60-90 min. […]
In general, AC50 refers to the midpoint of the concentration-response curve, whichever way the signal moves. For the compound `COC(=O)N(C(=O)N1CO[C@@]2(C(=O)OC)Cc3cc(Cl)ccc3C2=N1)c1ccc(OC(F)(F)F)cc1`, the concentration at half-maximal activity (AC50) is 1.28 µM (active).

As to `CC(C)N1C(=O)c2ccccc2NS1(=O)=O`, the compound was classed as inactive.

Consider `Cc1cc(C)nc(Nc2ccccc2)n1`, for which the AC50 is 5.77 µM (active).

`CCOc1nc(F)cc2nc(S(=O)(=O)Nc3c(Cl)cccc3Cl)nn12`: the compound was classed as inactive.

As for `COc1cc(OC)nc(NC(=O)NS(=O)(=O)c2ncccc2OCC(F)(F)F)n1`, the call was inactive.

Consider `Cc1nc(N(C)C)nc(OC(=O)N(C)C)c1C`, for which the AC50 was 3.66 µM (active).

`CS(=O)(=O)c1ccc(C(=O)C2C(=O)CCCC2=O)c([N+](=O)[O-])c1`: the compound was classed as inactive.

Regarding `O=C(Nc1ccccc1-c1ccc(Cl)cc1)c1cccnc1Cl`, the AC50 is 6.74 µM (active).

For `N#Cc1c[nH]cc1-c1cccc2c1OC(F)(F)O2`, the AC50 is 1.56 µM (active).

Regarding `CC(C)N1C(=O)N(c2ccccc2)CSC1=NC(C)(C)C`, the call was inactive.

With `CC(C)NC(=O)N1CC(=O)N(c2cc(Cl)cc(Cl)c2)C1=O`, the AC50 is 15.7 µM (active).

Regarding `CC(C)Nc1nc(Cl)nc(NC(C)C)n1`, the AC50 was 7.72 µM (active).

For the compound `COC(=O)NC(=S)Nc1ccccc1NC(=S)NC(=O)OC`, the AC50 was 12.2 µM (active).

Turning to `Nc1c(Cl)c(Cl)nc(C(=O)O)c1Cl`, the AC50 was 20 µM (active).

For `CCCCC(C#N)(Cn1cncn1)c1ccc(Cl)cc1` (stereo not given), the concentration at half-maximal activity (AC50) was 20 µM (active).

Take `OC(c1ccc(Cl)cc1)(c1ccc(Cl)cc1)C(Cl)(Cl)Cl`: the compound was classed as inactive.

For the compound `CCOc1cc(C(C)(C)C)ccc1C1COC(c2c(F)cccc2F)=N1` (stereo not given), the AC50 is 15.7 µM (active).

On to `CCOc1nc(C(Cl)(Cl)Cl)ns1`, for which the outcome was inactive.

`Nc1cnn(-c2ccccc2)c(=O)c1Cl`: the AC50 was 5.8 µM (active).

`CC(C)(C)C(=O)C(Oc1ccc(Cl)cc1)n1cncn1` (stereo not given): the AC50 is 9.31 µM (active).

On to `N#CN=C1SCCN1Cc1ccc(Cl)nc1`, for which the call was inactive.

With `Clc1nc(Cl)nc(Nc2ccccc2Cl)n1`, the compound was called inactive.

Regarding `CCOP(=S)(OCC)Oc1nc(Cl)n(C(C)C)n1`, the AC50 was 0.975 µM (active).

As for `CC(C)=CC1C(C(=O)OCc2coc(Cc3ccccc3)c2)C1(C)C` (stereo not given), the outcome was inactive.

Take `CO/N=C(/C1=NOCCO1)c1ccccc1Oc1ncnc(Oc2ccccc2Cl)c1F`: the call was inactive.

In the case of `CC1(C)CCC(=Cc2ccc(Cl)cc2)C1(O)Cn1cncn1` (stereo not given), the AC50 was 3.47 µM (active).

For the compound `CS(=O)(=O)c1cc(C(F)(F)F)ccc1C(=O)c1cnoc1C1CC1`, the call was inactive.

Turning to `Cn1c(-c2ccccc2)cc(-c2ccccc2)[n+]1C`, the AC50 was 0.141 µM (active).

For `Cc1cnc(C2=NC(C)(C(C)C)C(=O)N2)c(C(=O)O)c1` (stereo not given), the call was inactive.

Take `COP(=S)(OC)SCn1nnc2ccccc2c1=O`: the AC50 is 2.27 µM (active).

Take `CNC(=O)N(C)c1nnc(C(C)(C)C)s1`: the call was inactive.

On to `O=C(O)c1c(Cl)ccc2cc(Cl)cnc12`, for which the outcome was inactive.

As for `COP(=O)(OC)O/C(C)=C/C(=O)N(C)C`, the outcome was inactive.

With `CCCCOCN(C(=O)CCl)c1c(CC)cccc1CC`, the outcome was inactive.

For `CC1(C)C(C=C(Cl)Cl)C1C(=O)OC(C#N)c1cccc(Oc2ccccc2)c1` (stereo not given), the half-maximal activity concentration (AC50) is 11 µM (active).

Consider `Cc1ccc(N=CN(C)C=Nc2ccc(C)cc2C)c(C)c1`, for which the call was inactive.

`CCNP(=S)(OC)O/C(C)=C/C(=O)OC(C)C` (stereo not given): the AC50 is 4.58 µM (active).

On to `COP(=S)(OC)Oc1ccc([N+](=O)[O-])c(C)c1`, for which the AC50 is 1.38 µM (active).

As for `CCCN(CC)CC1COC2(CCC(C(C)(C)C)CC2)O1` (stereo not given), the AC50 is 0.583 µM (active).

Regarding `CCN(CC)C(=O)C(C)Oc1cccc2ccccc12` (stereo not given), the AC50 was 8.79 µM (active).
